Test [1] in a line: qHTS assay for small molecule agonists of the p53 signaling pathway (AID 651631; calls by dose curve; note: nearly all actives have a fitted effect of over 15% in size). In short, it runs like this: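 Readout was fluorescence from the LiveBLAzer FRET substrate, applied for 2 h at room temperature after 16 h compound exposure at 37 °C. Cells were the p53RE-bla HCT-116 line, with beta-lactamase driven by p53 response elements.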
Test [2] in a line: qHTS assay for small molecules that induce genotoxicity in human embryonic kidney cells expressing luciferase-tagged ATAD5 (AID 651632). Note: nearly all actives have a fitted effect of over 15% in size. In short, it runs like this:
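ATAD5-luc HEK293T, 2,000 cells/well; cpd or DMSO pin-transferred; 16 hr, 37C/5% CO2; Amplite 30 min RT; luminescence.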
Background: In qHTS, concentration-response curves come from the screen itself.

Test [3] is described as follows: qHTS assay for small molecule agonists of the p53 signaling pathway - cell viability (AID 651633; calls by dose curve; note: series mostly up to about 83 µM; nearly all actives have a fitted effect of over 30% in size). The gist of the method: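 p53RE-bla cells were treated with compound for 16 hours at 37 C. Cytotoxicity was then measured as CellTiter-Glo luminescence after 30 min at room temperature.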
Test [4] is described as follows: qHTS assay for small molecules that induce genotoxicity in human embryonic kidney cells expressing luciferase-tagged ATAD5 - cell viability (AID 651634; calls by dose curve; note: nearly all actives have a fitted effect of over 25% in size). In short, it runs like this:
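Fluorescence from CellTiter-Fluor, reporting protease activity within live cells, served as the viability read-out. HEK293T cells carrying luciferase-tagged ATAD5 had been treated with compound for 15.5 hr at 37C.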

Test [5] can be described thus: qHTS assay for small molecule disruptors of the mitochondrial membrane potential - cell viability (AID 720634; calls by dose curve;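 note: human HepG2 liver cancer cells; series mostly up to about 83 µM; nearly all actives have a fitted effect of over 20% in size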). The gist of the method: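 Cells: HepG2, 2,000/well, attached overnight. Compound 1 hr, 37 C/5% CO2. +m-MPI dye, +CellTiter-Glo 30 min RT. Readout: luminescence (ATP).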
The nature of test [6]: qHTS assay to test for compound auto fluorescence at 590 nm (red) in HepG2 cells (AID 720674). The gist of the method: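 HepG2 cells, 2,000 per well in MEM with 10% FBS, attached overnight at 37 C, then got 23 nL compound or DMSO. After 1 hr at 37 C, 5% CO2, red fluorescence was read at 540/590 nm against Rose Bengal sodium as reference.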
Test [7] in a line: qHTS assay to test for compound auto fluorescence at 535 nm (green) in HepG2 cells (AID 720675).
Test [8] in a line: qHTS assay to test for compound auto fluorescence at 590 nm (red) in HEK293 cells (AID 720679). The gist of the method:
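Plates of HEK293 cells (10% dialyzed FBS) are treated with 23 nL compound or DMSO vehicle after a 4-5 hr attachment period, incubated overnight at 37C, and read for red fluorescence at 540/590nm.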

Test [9] is described as follows: qHTS assay to test for compound auto fluorescence at 460 nm (blue) in HEK293 cell free culture (AID 720681). The gist of the method:
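Compounds were added to cell-free DMEM with 10% FBS and fluorescence read directly. The blue channel used 405 nm excitation and 460 nm emission, with triamterene as the reference fluorophore.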

Test [10] in a line: qHTS assay to test for compound auto fluorescence at 590 nm (red) in HEK293 cell free culture (AID 720683). The gist of the method:
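Cell-free wells of DMEM with 10% FBS received compound, and intrinsic fluorescence was read at excitation/emission 540/590 nm. Values expressed as equivalence to Rose Bengal sodium.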

Test [11] can be described thus: qHTS assay to test for compound auto fluorescence at 590 nm (red) in HepG2 cell free culture (AID 720684). In short, it runs like this:
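Compounds are added to culture medium (MEM, 10% FBS) lacking cells, then fluorescence is read at excitation 540 nm, emission 590 nm, with Rose Bengal sodium as the equivalency standard.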

Test [12] can be described thus: qHTS assay to test for compound auto fluorescence at 460 nm (blue) in HepG2 cell free culture (AID 720685). In short, it runs like this:
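Compound (23 nL) or DMSO pinned into cell-free MEM with 10% FBS; blue fluorescence read at 405/460 nm excitation/emission, expressed as auto-fluorescence equivalency to triamterene.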

A short description of test [13]: qHTS assay to test for compound auto fluorescence at 535 nm (green) in HepG2 cell free culture (AID 720686).
A short description of test [14]: qHTS assay to test for compound auto fluorescence at 460 nm (blue) in HepG2 cells (AID 720687). In short, it runs like this:
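HepG2 cells in MEM with 10% FBS, attached overnight at 37 C, were exposed to compound or DMSO for 1 hr at 37 C, 5% CO2. Blue fluorescence was read at 405/460 nm, with triamterene as reference fluorophore.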

For test [15], the target named is Glucocorticoid receptor (Homo sapiens) (UniProt P04150). Nature of the test: qHTS assay to identify small molecule agonists of the glucocorticoid receptor (GR) signaling pathway (AID 720691; active = well fitted activation curve with a large enough effect in the signal ratio in the repeat runs, not every such curve was filed as active; the % refers to the signal ratio; note: potency is the fitted concentration of half-maximal effect). In short, it runs like this:
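Fluorescence intensity from LiveBLAzer B/G FRET substrate (2 h, room temperature) reports beta-lactamase expression driven by the glucocorticoid response element in GR-bla HeLa cells after 18 h compound exposure at 37 C.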

For test [16] the target is unchanged. Nature of the test: qHTS assay to identify small molecule antagonists of the glucocorticoid receptor (GR) signaling pathway (AID 720692; active = well fitted inhibition curve with a large enough effect in the signal ratio in the repeat runs, not every such curve was filed as active; the % refers to the signal ratio). In short, it runs like this: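 HeLa GR-bla cells; cmpd + dex 5 nM final, 18 h 37 C; LiveBLAzer B/G FRET substrate 2 h RT; fluorescence intensity read. Antagonist mode, qHTS.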
The nature of test [17]: qHTS assay to test for compound auto fluorescence at 460 nm (blue) in HEK293 cells (AID 720678). The gist of the method:
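After cell attachment (4-5 hr, 37C), compounds were pinned onto HEK293 monolayers in 10% dialyzed FBS medium. The blue channel (405/460 nm) was read following overnight culture. Equivalency was calculated against triamterene.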

The nature of test [18]: qHTS assay to test for compound auto fluorescence at 535 nm (green) in HEK293 cells (AID 720680).
Test [19] is described as follows: qHTS assay to test for compound auto fluorescence at 535 nm (green) in HEK293 cell free culture (AID 720682). The gist of the method: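 Compounds were pin-transferred into cell-free DMEM with 10% FBS, and green fluorescence was read at excitation 485 nm and emission 535 nm. Intensities were expressed as fluorescein-equivalent values.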

Values without a mark were called inactive. Inconclusive results are not listed. Active and inactive are the calls of the source. Unless noted, calls come from the whole dose curve; as a rule, active = well fitted curve in the direction sought with a large enough effect in the repeat runs; inconclusive = weak or mixed curves; inactive = no such curve, though single readings can be large; an effect the other way counts as inactive or inconclusive.

Chain of Glucocorticoid receptor (Homo sapiens) (P04150 whole entry, looked up): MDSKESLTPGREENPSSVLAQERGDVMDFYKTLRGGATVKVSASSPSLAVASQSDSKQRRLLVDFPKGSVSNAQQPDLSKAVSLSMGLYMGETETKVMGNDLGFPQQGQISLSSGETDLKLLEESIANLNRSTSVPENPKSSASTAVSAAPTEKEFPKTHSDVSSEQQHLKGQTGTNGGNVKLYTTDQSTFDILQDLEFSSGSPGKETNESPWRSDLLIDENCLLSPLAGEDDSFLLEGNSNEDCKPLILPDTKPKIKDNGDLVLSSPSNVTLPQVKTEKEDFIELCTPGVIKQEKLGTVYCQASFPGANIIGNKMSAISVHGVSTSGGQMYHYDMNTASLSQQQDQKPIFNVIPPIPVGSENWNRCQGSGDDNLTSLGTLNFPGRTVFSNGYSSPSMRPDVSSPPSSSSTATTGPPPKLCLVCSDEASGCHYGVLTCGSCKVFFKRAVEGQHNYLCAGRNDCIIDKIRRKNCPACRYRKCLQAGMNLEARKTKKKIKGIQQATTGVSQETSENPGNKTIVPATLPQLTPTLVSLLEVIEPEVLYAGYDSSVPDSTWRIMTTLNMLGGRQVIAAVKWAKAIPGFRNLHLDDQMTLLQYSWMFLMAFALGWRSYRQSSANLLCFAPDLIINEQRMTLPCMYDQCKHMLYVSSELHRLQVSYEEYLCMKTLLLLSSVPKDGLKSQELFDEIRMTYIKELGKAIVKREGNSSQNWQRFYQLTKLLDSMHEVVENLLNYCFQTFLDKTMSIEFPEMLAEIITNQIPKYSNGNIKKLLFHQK

As for `O=C(O)C1CCC(C(=O)O)CC1` (centres undefined), the Potency entry in [1], in test [2], in [3], in test [4], in [5] and in [9] was “inactive” throughout. Moreover, the Potency entry in test [12], in [14], in [15] and in [16] was “inactive” throughout. Moreover, the compound was classed as inactive in test [6], in [7], in test [8], in test [10], in [11] and in [13].

Take `C1=Cc2ccccc2C1`: the Potency result in test [1], in test [2], in [3], in [4], in test [5] and in test [17] was “inactive” throughout. The Potency result in test [12] and in [14] was “inactive” throughout. Moreover, the call in test [6], in [7], in [8], in [18], in test [19] and in test [10] was inactive. Moreover, the compound was classed as inactive in test [11] and in test [13].

`CCCCCCCCCO`: the Potency entry in [1], in test [2], in test [3], in [4], in [5] and in test [17] was “inactive” in each case. The Potency entry in test [12], in test [15] and in test [16] was “inactive” in each case. Besides, the call in test [6], in [7], in test [8], in test [18], in [19] and in test [10] was inactive. In addition, the outcome in test [11] and in test [13] was inactive.

Turning to `Cc1cc(NC(=O)C(=O)O)cc(C)c1Oc1ccc(O)c2c1CCC2`, the Potency result in test [1], in [2], in test [3], in [4], in test [5] and in [17] was “inactive” throughout. Also, the Potency entry in [9], in [12], in test [14], in [15] and in [16] was “inactive” in each case. Also, the outcome in test [6], in test [7], in test [8], in [19], in test [10] and in [13] was inactive.

As to `CCCCCc1ccc(N)cc1`, the Potency entry in [1], in test [2], in test [3], in test [4], in test [5] and in test [17] was “inactive” each time. Also, the Potency entry in [9], in test [12] and in test [14] was “inactive” throughout. For the same compound, the result in test [6], in [7], in [8], in test [19], in test [10] and in test [11] was inactive. Further, the call in test [13] was inactive.

As to `O=C(c1ccc(O)cc1)c1ccc(O)cc1`, the Potency entry in [1], in test [2], in [3], in [4], in test [5] and in test [17] was “inactive” each time. Also, the Potency result in [9], in test [12], in [14], in [15] and in [16] was “inactive” throughout. The call in test [6], in test [7], in test [8], in [19], in test [10] and in test [11] was inactive. For the same compound, the compound was classed as inactive in [13].

Consider `CCC(=O)OC(C)(C)C1CC=C(C)CC1` (centres undefined), for which the Potency entry in [1], in test [2], in test [3], in test [4], in test [5] and in test [12] was “inactive” throughout. Moreover, in test [14], the Potency result was “inactive”. For the same compound, the compound was classed as inactive in test [6], in [7], in [8], in [18], in test [19] and in test [10]. In addition, the result in test [13] was inactive.

Turning to `CC(C)CC=O`, the Potency result in [1], in [2], in test [3], in test [4], in test [5] and in [9] was “inactive” each time. In addition, the Potency entry in [12], in test [14] and in test [15] was “inactive” throughout. In addition, the outcome in test [6], in test [7], in test [8], in test [18], in [19] and in test [10] was inactive. Further, the call in test [11] and in test [13] was inactive.

Turning to `CC(C)c1ccccc1C(C)C`, the Potency entry in test [1], in test [2], in test [3], in [4], in test [5] and in [17] was “inactive” throughout. Also, the Potency entry in test [12], in test [14] and in test [15] was “inactive” throughout. The outcome in [7], in test [8], in [18], in [10], in [11] and in [13] was inactive.

Regarding `CCCCCCCCCC=O`, the Potency entry in [1], in test [2], in test [3], in test [4], in [5] and in test [17] was “inactive” in each case. The Potency entry in test [9], in [12], in test [14] and in test [15] was “inactive” throughout. Further, the result in test [7], in test [8], in [18], in test [19], in test [10] and in [11] was inactive. Besides, the call in test [13] was inactive.

With `CC[C@H](C)[C@H](N)C(=O)O`, the Potency entry in [1], in [2], in test [3], in test [4], in test [5] and in test [17] was “inactive” each time. For the same compound, the Potency entry in [9], in test [12], in [14] and in test [15] was “inactive” in each case. Further, the compound was classed as inactive in test [7], in test [8], in [18], in [19], in test [10] and in test [11]. Also, the outcome in test [13] was inactive.

For the compound `CC(=O)[C@@]1(O)CC[C@H]2[C@@H]3C[C@H](C)C4=CC(=O)CC[C@]4(C)[C@H]3CC[C@@]21C`, the Potency result in test [1], in test [2], in [3], in [4], in test [5] and in test [17] was “inactive” each time. The Potency result in test [12] and in test [14] was “inactive” throughout. The compound was classed as inactive in [6], in [7], in test [8], in [18], in test [19] and in test [10]. The compound was classed as inactive in test [11] and in test [13]. The Potency in test [15] was 0.0849 µM (active).

Consider `C[C@H](CCC(=O)O)[C@H]1CC[C@H]2[C@@H]3[C@H](O)C[C@@H]4C[C@H](O)CC[C@]4(C)[C@H]3CC[C@]12C`, for which the Potency result in test [1], in test [2], in [3], in test [4], in test [5] and in test [17] was “inactive” in each case. The Potency entry in test [9], in test [12] and in test [14] was “inactive” throughout. Moreover, the outcome in test [6], in test [7], in [8], in test [10], in test [11] and in test [13] was inactive.

Consider `CN(C)C/C=C(/c1ccc(Br)cc1)c1cccnc1`, for which the Potency entry in test [1], in test [2], in [3], in [4], in [5] and in [9] was “inactive” throughout. Moreover, the Potency entry in test [12], in test [14], in test [15] and in test [16] was “inactive” throughout. The result in [7], in [19], in test [10], in [11] and in test [13] was inactive.

Consider `CCOc1cc(OCC)c(C(=O)CCC(=O)O)cc1OCC`, for which the Potency result in test [1], in test [2], in test [3], in [4], in [5] and in [17] was “inactive” throughout. Moreover, the Potency entry in test [12], in [14], in test [15] and in test [16] was “inactive” in each case. For the same compound, the outcome in test [6], in test [7], in test [8], in [18], in test [10] and in test [11] was inactive. Besides, the result in test [13] was inactive.

The values above are taken from PubChem BioAssay (Tox21).
